# High-throughput results: PubChem, several laboratories
# An excerpt weighted towards active compounds, which were near 5.1% of everything screened.
# CRFR2-BP ag – agonists of CRF-BP/CRF-R2 complex, primary screen, cell-based, HEK293, calcium dye fluorescence, uHTS. calcium dye fluorescence (FLIPR); percent of saturating CRF peptide response. activation, % at 13.2 µM. 350,000 tested, 0.46% active. AID 588473, 2011;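 active means activation of at least 50%, plus an integration ratio under a set limit after plate pattern correction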;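 further: plate controls were neutral control wells without compound for no effect and CRF at EC100 for full effect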
# NR3A LBD binder – binders of NR3A ligand-binding domain, primary screen, biophysical, differential scanning fluorimetry, uHTS; 340,000 tested, 2.5% active; NR3A LBD differential scanning fluorimetry, Tm shift; 0% = protein alone, 100% = glycine-bound protein; Glutamate receptor ionotropic, NMDA 3A (GRIN3A) ligand-binding domain; Tm shift relative to glycine control, % at 25 µM;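 active means melting temperature shift of at least 10% of the positive control shift, at one fixed dose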
# TMEM16A act – TMEM16A chloride channel activators or potentiators, primary screen, cell-based, HTS. B-score at 10 µM. HEK293 TMEM16A/YFP-H148Q/I152L, iodide quench fluorescence; active compounds read low. 340,000 tested, 0.3% active. Anoctamin-1 (Mus musculus), Q8BHY3;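 active means fluorescence-ratio B-score plate-corrected deviation score at least 3 library SD below zero, with starting fluorescence score within 5 deviations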;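 further: channel opened by trigger with iodide after compound preincubation; score built on the fluorescence ratio of max minus min over baseline; more negative score means more quench and so TMEM16A activation or potentiation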
# CRFR2-BP antag – antagonists of CRF-BP/CRF-R2 complex, primary screen, cell-based, HEK293, calcium dye fluorescence, uHTS. AID 588475, 2011. 350,000 tested, 0.59% active. inhibition, % at 11.8 µM. CRF-induced calcium fluorescence;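 active means inhibition of the ligand-induced calcium signal above about 50% at the single tested concentration, limit read from the data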
# MPTP inh – mitochondrial permeability transition pore inhibitors, primary screen, biochemical, isolated mouse mitochondria, absorbance; Ca2+ swelling absorbance, 30 min; inhibition, % at 10 µM; 360,000 tested, 1.4% active;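 active means inhibition of 50% or more, scaled per plate between neutral and stimulator controls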;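 further: 0% = DMSO wells given calcium and 100% = 1 mM EGTA wells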
# ANO1 block – TMEM16A chloride channel inhibitors, primary screen, cell-based, HTS; Anoctamin-1 (Mus musculus), Q8BHY3; normalized B-score (activity score, 25-100; higher = stronger inhibition) at 10 µM; HEK293 TMEM16A/YFP iodide influx fluorescence, ionomycin; 310,000 tested, 1.2% active; AID 588511, 2011;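 active means ratio plate-corrected score three or more library SD toward inhibition, starting fluorescence score within five deviations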;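 further: score derived from kinetic fluorescence span divided by baseline fluorescence per well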
# * hit, by the source's call; i = inactive; · = no result shown.
SMILES,CRFR2-BP ag,NR3A LBD binder,TMEM16A act,CRFR2-BP antag,MPTP inh,ANO1 block
CC(C(=O)Nc1ccc(S(=O)(=O)N2CCCC2)cc1)N1CCCC(C(N)=O)C1 (stereo not drawn),3,3,i,-12,-2,·
CCc1ccc(/C=N/NC(=O)c2c[nH]c3ccccc23)s1,-5,30*,i,27,0,i
Cc1ccc(NC(=O)CN2CCc3cc4c(cc3C2C)OCCCO4)cc1C (stereo not drawn),3,1,i,-17,1,i
COc1ccc(CCn2c(C3CCCCC3)nc3c(c(=O)c4ccccc4n3C)c2=O)cc1,62*,-5,i,-17,29,i
COC(=O)c1cc(C(=O)c2ccc(C(C)(C)C)cc2)c[nH]1,5,-2,i,-10,0,25*
Cc1ccc(S(=O)(=O)N2[C@@H](c3ccc(Cl)cc3)C(C(=O)O)=CC[C@H]2c2ccc(Cl)cc2)cc1,-1,-14,i,12,2,100*
CC(=O)OC1CCC2C3CCc4cc(OP(=O)(N5CC5)N5CC5)ccc4C3CCC12C (stereo not drawn),0,·,·,-25,0,·
C#CCN(C[C@@H]1[C@@H](OC(=O)NCCCCCC)[C@@H](OC(=O)NCCCCCC)Cn2c(=O)n(CCCCCC)c(=O)n21)S(=O)(=O)c1ccc(C)cc1,13,·,·,4,-2,·
CCN(CC)C1Oc2cc3c(cc2C(c2cccc(OC)c2O)C1C)OCO3 (stereo not drawn),0,-14,i,120*,3,·
CC1=NN(C(N)=S)C(=O)C1N=Nc1c(Cl)cc([N+](=O)[O-])cc1Cl (stereo not drawn),12,3,i,26,48,25*
CC(=O)c1ccccc1NC(=O)c1ccc(N2CCCC2=O)cc1,-1,-1,i,10,0,i
Cc1ccc(NS(=O)(=O)c2ccc3c(c2)OCCCO3)cc1S(=O)(=O)N1CCOCC1,0,0,i,-16,0,·
Cc1ccc(S(=O)(=O)NCc2ccccn2)c(C)c1C,-3,-2,i,12,-1,i
CS(=O)(=O)c1ccc(C(=O)Nc2cccc(-c3nc4ccccc4[nH]3)c2)cc1,1,13*,i,-8,-1,i
Cc1ccc(N(C)S(=O)(=O)c2csc(C(N)=O)c2)cc1C,-6,1,i,-6,0,i
CC(C)NS(=O)(=O)c1ccc(NC(=O)C(C)Oc2ccc(C(=O)c3ccccc3)cc2)cc1 (stereo not drawn),162*,-1,i,-115,27,100*
Cc1sc2ncnc(N/N=C/c3ccc(O)cc3)c2c1C,0,35*,i,4,3,i
CNC(=S)NNC(=O)COc1ccccc1C,-2,-4,i,3,0,i
CCC(=O)N1N=C(c2cccs2)CC1c1ccco1 (stereo not drawn),0,0,i,12,-23,i
C=CCN1C(=O)C(CC(=O)Nc2ccc(OC)cc2)N(Cc2ccco2)C1=S (stereo not drawn),0,-4,-6.8*,-14,0,i
CCCC1=NN2C(=N)/C(=C\c3cc(C)n(Cc4ccccc4)c3C)C(=O)N=C2S1,14,-5,i,-18,32,i
Cc1cc(NC(=O)c2ccc3c(c2)OCCO3)ccc1NC(=O)c1ccco1,1,1,i,-10,0,i
CNc1sc(C(=O)c2ccc(F)cc2)c(N)c1-c1nc2ccccc2s1,-1,0,i,-21,12,i
COc1ccc(C(=O)NCCS(=O)(=O)NCc2ccccc2OC)cc1,0,1,i,8,-1,i
O=C1/C(=C/c2ccco2)CCc2ccccc21,0,14*,i,1,4,i
